A short description of assay [1]: BET inhibitor-based combinations targeting novel dependencies in MECOM-rearranged (r) AML: SET-2 cell line (AID 2202231). Further: nearly all actives have a fitted effect of over 35% in size.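 On viability: plate controls were DMSO treated cells for no effect and wells without cells for full effect.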 The note with it: SET-2 AML cells viability, CellTiter-Glo luminescence, 48 h; viability: stronger effect = lower value, concentration not given here. A digest of the protocol: (§1)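 Readout: CellTiter-Glo luminescence. Exposure: 48 h, 11 concentrations, 500 cells/well. Metric: AUC and within-line Z-AUC after DMSO/empty-well normalization.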
For orientation: Cellular ATP, detected with luciferase, serves as a proxy for viable cell number.

Assay [2] can be described thus: BET inhibitor-based combinations targeting novel dependencies in MECOM-rearranged (r) AML: OCI-AML3 cell line (AID 2202232). Further: nearly all actives have a fitted effect of over 35% in size. As to conditions: Potency: OCI-AML3 viability. A digest of the protocol: as §1
Assay [3] is described as follows: BET inhibitor-based combinations targeting novel dependencies in MECOM-rearranged (r) AML: MV-4-11 cell line (AID 2202233). Further: nearly all actives have a fitted effect of over 45% in size. An outline of the steps: (§2)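 Seeding density was 500 cells/well, and drug exposure lasted 48 hr under standard culture conditions. Read-out used CellTiter-Glo reagent with a 15 min room-temperature incubation before luminescence measurement; AUC and Z-AUC summarize the normalized responses.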

Assay [4] can be described thus: BET inhibitor-based combinations targeting novel dependencies in MECOM-rearranged (r) AML: HNT-34 cell line (AID 2202234). Further: nearly all actives have a fitted effect of over 35% in size. An outline of the steps:
as §2

Assay [5] can be described thus: BET inhibitor-based combinations targeting novel dependencies in MECOM-rearranged (r) AML: UCSD-AML1 cell line (AID 2202235). Further: nearly all actives have a fitted effect of over 40% in size. A digest of the protocol: as §2
The nature of assay [6]: BET inhibitor-based combinations targeting novel dependencies in MECOM-rearranged (r) AML: AML-191 cell line (AID 2202236; further: nearly all actives have a fitted effect of over 35% in size). A digest of the protocol:
as §1

Assay [7] in a line: BET inhibitor-based combinations targeting novel dependencies in MECOM-rearranged (r) AML: AML-194 cell line (AID 2202237; further: nearly all actives have a fitted effect of over 40% in size). A digest of the protocol: as §1

Inconclusive results are not listed. Values without a mark were called inactive. Calls of active or inactive are those of the source. The call rests on the fitted dose curve; in most records, active means well fitted curve in the direction sought with a large enough effect; inconclusive means small, poorly fitted or top-dose-only effect, or another doubt; inactive means no such curve, though single readings can be large; an effect the other way counts as inactive or inconclusive.

The term viability denotes a read-out of living cells in per cent, often relative to untreated cells.
Potency means the concentration at half of the fitted maximal effect.

Take `O=C(/C=C/c1ccc2ccc(C(F)(F)F)cc2n1)c1ccncc1`: the Potency in assay [1] is 2.63 µM (active); in assay [2], 1.86 µM (active); in assay [3], 1.05 µM (active); in assay [4] it was 1.32 µM (active); in assay [5], 1.66 µM (active); in assay [6], 1.86 µM (active). For the same compound, the Potency in assay [7] is 2.35 µM (active).
For the compound `Nc1ccn([C@@H]2O[C@H](CO)[C@@H](O)C2O)c(=O)n1` (some centres undefined), the Potency in assay [1] was 0.332 µM (active); in assay [2], 3.32 µM (active); in assay [3], 0.833 µM (active); in assay [4], 0.0742 µM (active); in assay [5], 0.0295 µM (active); in assay [6], 0.0742 µM (active).
On to `Cc1cc(-n2c(=O)ccc3cnc4[nH]ccc4c32)ccc1F`, for which the viability in assay [1] is 115%. For the same compound, the Potency result in assay [2] and in assay [4] was “inactive” throughout. The Potency is 16.6 µM (active) in assay [3], 18.6 µM (active) in assay [5] and 20.9 µM (active) in assay [6].
`CN(C)C(N)=NC(=N)N`: the viability in assay [1] was 120%. Besides, the Potency result in assay [2], in assay [3], in assay [4], in assay [5], in assay [6] and in assay [7] was “inactive” in each case.
Take `CC1(C)O[C@@H]2C[C@H]3[C@@H]4C[C@H](F)C5=CC(=O)C=C[C@]5(C)[C@@]4(F)[C@@H](O)C[C@]3(C)[C@]2(C(=O)CO)O1`: the viability in assay [1] is 113%. Moreover, the Potency result in assay [2], in assay [3], in assay [4], in assay [5], in assay [6] and in assay [7] was “inactive” in each case.
For `COc1ccc(-c2oc3c(CC=C(C)C)c(OC4O[C@H](CO)[C@@H](O)[C@H](O)[C@H]4O)cc(O)c3c(=O)c2OC2O[C@@H](C)[C@H](O)[C@@H](O)[C@H]2O)cc1` (some centres undefined), the viability in assay [1] is 116%. Further, the Potency entry in assay [2], in assay [3], in assay [4], in assay [5], in assay [6] and in assay [7] was “inactive” each time.
On to `C[C@@H]1COCCN1c1cc(-c2ccnn2C)c2ccnc(-c3ccn[nH]3)c2n1`, for which the Potency in assay [1] is 0.0833 µM (active); in assay [2] it was 0.0525 µM (active); in assay [3] it was 0.118 µM (active); in assay [4] it was 0.296 µM (active); in assay [5], 0.0661 µM (active); in assay [6], 0.296 µM (active). In addition, the Potency in assay [7] is 0.332 µM (active).
For `CC(C)(C)C(=O)OCOP(=O)(COCCn1cnc2c(N)ncnc21)OCOC(=O)C(C)(C)C`, the Potency in assay [1] is 4.68 µM (active); in assay [2], 0.525 µM (active); in assay [3], 0.209 µM (active); in assay [4], 2.63 µM (active); in assay [5], 1.86 µM (active); in assay [6] it was 1.66 µM (active). In addition, the Potency in assay [7] was 2.95 µM (active).
Regarding `COc1cc(NS(C)(=O)=O)ccc1Nc1c2ccccc2nc2ccccc12`, the Potency in assay [1] is 2.09 µM (active); in assay [2] it was 0.372 µM (active); in assay [3], 0.0661 µM (active); in assay [4], 0.372 µM (active); in assay [5] it was 0.417 µM (active); in assay [6] it was 0.742 µM (active). Moreover, the Potency in assay [7] is 0.742 µM (active).
Consider `Nc1cccc2c1CN([C@H]1CCC(=O)NC1=O)C2=O`, for which, in assay [1], the viability is 111%. Besides, the Potency result in assay [2], in assay [3], in assay [5], in assay [6] and in assay [7] was “inactive” in each case. For the same compound, the Potency in assay [4] was 1.18 µM (active).
Regarding `C=CC(=O)Nc1cccc(Oc2nc(Nc3ccc(N4CCN(C)CC4)c(F)c3)nc3[nH]ccc23)c1`, the Potency in assay [1] is 14.8 µM (active); in assay [2], 8.33 µM (active); in assay [3], 0.742 µM (active); in assay [4] it was 1.32 µM (active); in assay [5], 4.68 µM (active); in assay [6], 5.9 µM (active). For the same compound, in assay [7], the Potency is 6.61 µM (active).
In the case of `COc1ccc(N2C(=O)N(c3c(C)cccc3Cl)Cc3cnc(Nc4ccc(C5CCN(C)CC5)cc4OC)nc32)nc1`, the Potency was 16.6 µM (active) in assay [1]; 16.6 µM (active) in assay [2]; 2.95 µM (active) in assay [3]; 1.66 µM (active) in assay [4]; 13.2 µM (active) in assay [5]; 16.6 µM (active) in assay [6]. Also, the Potency in assay [7] is 18.6 µM (active).
For the compound `CCC[C@@H]1C[C@@H](C(=O)N[C@@H]([C@H]2O[C@H](SC)[C@H](O)[C@@H](O)[C@H]2O)[C@H](C)Cl)N(C)C1`, in assay [1], the viability is 110%. Moreover, the Potency entry in assay [2], in assay [3], in assay [4], in assay [5], in assay [6] and in assay [7] was “inactive” each time.
Turning to `O=C1NC(=O)[C@@H](c2c[nH]c3ccccc23)[C@H]1c1cn2c3c(cccc13)CCC2`, the Potency was 2.35 µM (active) in assay [1]; 1.18 µM (active) in assay [2]; 1.32 µM (active) in assay [3]; 0.934 µM (active) in assay [4]; 1.05 µM (active) in assay [5]; 0.934 µM (active) in assay [6]. Besides, the Potency in assay [7] was 0.934 µM (active).
Take `CCC(=O)OCC(=O)C1(OC(=O)CC)C(C)CC2C3CCC4=CC(=O)C=CC4(C)C3(F)C(O)CC21C` (centres undefined): in assay [1], the viability was 109%. Further, the Potency result in assay [2], in assay [3], in assay [4], in assay [5], in assay [6] and in assay [7] was “inactive” in each case.
Turning to `Cc1cnc(NC(=O)Nc2cc(Br)c(C)cc2OC[C@@H]2CNCCO2)cn1`, the Potency in assay [1] is 4.17 µM (active); in assay [2] it was 3.72 µM (active); in assay [3], 2.09 µM (active); in assay [4], 9.34 µM (active); in assay [5] it was 1.48 µM (active); in assay [6], 2.95 µM (active). The Potency in assay [7] was 4.17 µM (active).
As to `Cn1c(NCCN(CCO)CCCc2ccc([N+](=O)[O-])cc2)cc(=O)n(C)c1=O`, the viability in assay [1] was 114%. Moreover, the Potency result in assay [2], in assay [3], in assay [4], in assay [5], in assay [6] and in assay [7] was “inactive” throughout.
As for `O=C(NO)c1cnc(N2C[C@H]3C[C@@H]2CN3c2cc(C(F)(F)F)ccn2)nc1`, the Potency is 2.35 µM (active) in assay [1]; 3.72 µM (active) in assay [2]; 2.09 µM (active) in assay [3]; 3.72 µM (active) in assay [4]; 3.72 µM (active) in assay [5]; 4.17 µM (active) in assay [6]. Besides, the Potency in assay [7] was 4.17 µM (active).

The record behind these values is PubChem BioAssay (NCATS).
